# Only some compounds are listed: those with a hit (about 3.4% of all), similar ones and a draw of the others.
# KLK7 zymogen act – activates the human kallikrein-7 zymogen | purified proKLK7, EDANS-DABCYL substrate fluorescence; 100% is mature enzyme control, 0% vehicle | activation, % at 7 µM | 370,000 tested, 0.9% active;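 active means activation above the mean of all tested compounds plus 3 SD, computed per campaign excluding outliers beyond control limits, cut at about 13% in these data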
# Target sequence (P49862 whole entry, looked up): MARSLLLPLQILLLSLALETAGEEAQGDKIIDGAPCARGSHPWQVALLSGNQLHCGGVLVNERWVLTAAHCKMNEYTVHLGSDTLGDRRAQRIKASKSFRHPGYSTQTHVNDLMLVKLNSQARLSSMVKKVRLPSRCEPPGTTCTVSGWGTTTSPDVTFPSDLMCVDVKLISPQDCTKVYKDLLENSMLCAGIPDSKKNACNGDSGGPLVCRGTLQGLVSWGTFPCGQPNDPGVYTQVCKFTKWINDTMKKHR
# HGIII-sPLA2 inh – Blocks human group III sPLA2 activity; inhibition, % at 12.2 µM; 370,000 tested, 0.56% active; AID 743126; Q9NZ20; QFRET BODIPY PC-A2 liposome hydrolysis, fluorescence;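 active means inhibition above mean plus 3 SD of compounds lying within the high and low control bounds, cut at about 19% in these data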;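 further: 0% = median of test compound wells and 100% = no enzyme DMSO wells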
# ADAM10 inh – inhibits human ADAM10 | recombinant ADAM10, EDANS/DABCYL FRET peptide cleavage, 3 h | inhibition, % at 7 µM | 370,000 tested, 0.62% active | AID 720582;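 active means inhibition above a per-campaign cutoff equal to the mean of compounds falling between control-based bounds plus 3 SD, cut at about 20% in these data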;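 further: 0% = DMSO wells while the 100% control is not disclosed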
# PLC-beta3 inh – blocks human PLC-beta3 enzyme activity | 370,000 tested, 0.18% active | Purified PLC-beta3, fluorogenic substrate, fluorescence | inhibition, % at 12.2 µM | Q01970; in the data active means inhibition above about 11%;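 further: 0% = median of compound wells on plate and 100% = full blocker control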
# PLC-gamma1 inh – PLC-gamma1 (human) inhibition, primary screen | P19174 | purified PLC-gamma1, fluorogenic substrate, fluorescence | inhibition, % at 12.2 µM | 370,000 tested, 0.84% active
# ADAM17 inh – ADAM17 inhibition, QFRET primary screen; AID 720648; 370,000 tested, 0.83% active; inhibition, % at 6.95 µM; P78536; recombinant ADAM17, EDANS/DABCYL FRET peptide cleavage;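 active means inhibition above the mean of compounds lying between control limits plus 3 SD, set per campaign, cut at about 8.5% in these data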;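 further: 0% = DMSO-only wells as the low control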
# PLCgamma1 ctr – inhibits human PLC-gamma1 in PLC-beta3 counter-screen | AID 743258 | 3,300 tested, 3.1% active | purified PLC-gamma1, fluorogenic substrate, fluorescence | shares compounds with PLC-gamma1 inh | inhibition, % at 12.3 µM
# PLCbeta3 conf – human PLC-beta3 inhibition, confirmation; shares compounds with PLC-gamma1 inh; inhibition, % at 12.3 µM; purified PLC-beta3, fluorogenic substrate fluorescence; 3,300 tested, 1% active; in the data active means inhibition above about 11%
# Starred values were filed as active, the others as inactive; . = not tested or not shown. Unless noted, no stated cut-off is given here; in the data, active means inhibition above about 9.5%; inactive means the rest.
SMILES,KLK7 zymogen act,HGIII-sPLA2 inh,ADAM10 inh,PLC-beta3 inh,PLC-gamma1 inh,ADAM17 inh,PLCgamma1 ctr,PLCbeta3 conf
CCN(CC(=O)Nc1ccc(NC(C)=O)cc1)C(=O)c1cc([N+](=O)[O-])ccc1Sc1ccc(Cl)cc1,1,-8,-20,-22,-11,-4,.,.
CCOC(=O)c1c(C)c(C(=O)Nc2ccc(F)cc2)c(C)n1C,0,1,6,3,13*,4,-4,1
COc1cc(/C=N/NC(=O)c2cccc(S(=O)(=O)N3CCCCC3)c2)cc(Br)c1O,-2,-2,4,-7,-4,-6,.,.
COc1ccc(NC(=O)CN(C)C(=O)C2CC(=O)N(Cc3ccc(C)cc3)C2)cc1 (stereo unspecified),0,14,3,6,12*,2,-4,-6
O=C1CCC(C(=O)Nc2cc(C(F)(F)F)ccc2-n2cncn2)=NN1,0,6,0,-6,0,-3,.,.
Cc1cc(Oc2ccc([N+](=O)[O-])cc2)nc(N2CCOCC2)n1,0,7,-4,7,12*,0,-1,-7
O=C1/C(=C\c2cccs2)SC(=S)N1C1CCS(=O)(=O)C1 (stereo unspecified),1,6,9,0,9.8*,3,-1,0
O=C(NC(=S)Nc1ccc([N+](=O)[O-])cc1)c1ccco1,0,9,6,5,13*,8,-3,0
OC(c1ccccc1)c1ncc(-c2ccc(C(F)(F)F)cc2)[nH]1 (stereo unspecified),0,-5,5,1,1,2,.,.
O=C(NCCS(=O)(=O)NCCCc1ccccc1)c1ccccc1,0,-3,1,-6,4,-2,.,.
COc1ccc(Cl)cc1NC(=O)C/C(C)=N/NC(=O)c1ccccc1[N+](=O)[O-],0,-9,-4,-7,1,1,.,.
CCCNC(=O)C(Cc1cccc(Cl)c1)NC(=O)c1ccccc1 (stereo unspecified),0,9,10,14*,5,4,-1,2
CCOC(=O)C1(CC2CC2)CCN(S(=O)(=O)C[C@]23CC[C@H](CC2=O)C3(C)C)CC1,0,-1,10,5,12*,5,-1,2
Cn1ncc(Br)c1NC(=O)CSc1ccc(Cl)cc1,1,-7,7,-2,5,0,.,.
OCCCc1nc2ccccc2n1CCCCOc1ccccc1,0,-13,8,-2,11*,0,-3,-5
COc1ccc(NC(=O)c2cc(-c3ccc(OC)c(OC)c3)on2)cc1OC,0,8,-1,10,10.0*,3,-155,-194
CC(=O)N1CCOc2ccc(S(=O)(=O)Nc3ccc(C)cn3)cc21,0,6,-1,-12,3,-2,.,.
Cc1cccc(C(=O)NNC(=O)C2CCN(C(=O)OC(C)(C)C)CC2)c1,0,4,11,2,9.8*,1,-9,-4
CCOC(=O)c1c(S(=O)(=O)Nc2ccc(F)cc2Cl)c(C)n(C)c1C,-1,7,9,1,11*,-1,-2,-1
CCCNC(=O)c1c(N)n(-c2cccc(OC)c2)c2nc3ccccc3nc12,-40,-3,-473,-296,-239,-154,.,.
Cn1c(=O)c(=O)n(C)c2cc(S(=O)(=O)N3CCN(Cc4ccc5c(c4)OCO5)CC3)ccc21,1,-1,-9,0,5,-1,.,.
Cc1[nH]c2ccccc2c1/C=N/Nc1nncn1N,0,4,16,6,9.9*,2,-11,-5
COCCn1c(SCC(=O)OC(C)C)nnc1-c1ccccc1,0,5,9,8,12*,5,-3,0
Cc1ccc(C)c(COc2coc(CN3CCN(C(=O)c4ccco4)CC3)cc2=O)c1,1,-5,1,7,-1,0,.,.
CCC[C@H]1[C@@H](NC(=O)c2cccc(C)c2)CC[C@@]23CCCN2C(=O)CCC[C@@H]13,.,10,-4,0,3,0,.,.
SMILES,KLK7 zymogen act,HGIII-sPLA2 inh,ADAM10 inh,PLC-beta3 inh,PLC-gamma1 inh,ADAM17 inh,PLCgamma1 ctr,PLCbeta3 conf
CCOc1ccccc1N(CC(=O)NCCOC)C(=O)CCC(=O)Nc1ccccn1,0,-2,0,3,-1,-1,.,.
O=c1[nH]ncc(N/N=C\c2ccncc2)c1Cl,0,9,2,11*,9,6,2,4
O=C(Nc1ccc(F)cc1)Nc1cccnc1Cl,1,9,5,-3,13*,5,-9,-2
CC1CCCC(C)N1CCCNC(=O)CN1C(=O)COc2ccc(S(=O)(=O)N3CCOCC3)cc21 (stereo unspecified),0,-2,-4,-2,1,0,.,.
O=[N+]([O-])c1ccc(CSc2nc3ncc(Br)cc3[nH]2)cc1,0,6,-1,0,11*,1,-3,0
O=C(CN1C(=O)CCC1=O)NC(=O)NC1CCCC1,0,8,-10,-3,0,-6,.,.
COc1cc(CN2CCC(C)CC2)ccc1OCc1ccccc1,-1,-9,3,-2,15*,4,5,4
COc1cccc(C(=O)NNS(=O)(=O)c2ccccc2)c1,0,2,4,3,12*,0,-5,-2
O=C(CCSCc1ccccc1F)N1CCN(c2ccccn2)CC1,0,3,-10,2,10.0*,-2,-7,-4
CCOC(=O)C(Sc1nn(C)c(=S)s1)C(C)=O (stereo unspecified),0,0,12,11*,3,4,6,2
Cc1cnc(CNC(=O)c2ccc3sc([C@H]4C[C@H](O)[C@@H](CO)O4)nc3c2)cn1,-1,4,4,9,10*,8,-3,-35
O=C(O)C[C@H]1c2cc(F)ccc2S(=O)(=O)N1C1CCCC1,-1,11,2,1,10*,-7,6,5
Cc1ccc(S(=O)(=O)N2CCC(C(=O)NNC(=O)c3ccncc3)CC2)cc1,0,-2,1,12*,9,2,-6,-4
C#CCOn1c(-n2nc(C)cc2C)nc2ccccc2c1=O,-1,11,8,-3,10*,3,-2,-3
O=Cc1c[nH]c2ncccc12,0,18,-3,-7,10*,-8,-5,-2
COc1ccc(S(=O)(=O)N2CCCCCC2)cc1C(=O)N1CCN(C(C)=O)CC1,1,14,-19,-1,2,-4,.,.

# Screens from PubChem.
